Source: PubChem BioAssay (Tox21)
Inconclusive results are not listed. A number with no mark means an inactive call. Activity calls are given as the source filed them. Calls come from the whole dose curve; as a rule, active = well fitted activation curve with a large enough effect in the repeat runs; inconclusive = weak or mixed curves; inactive = flat fitted curve, though single readings scatter.
% is set by controls: 0 for no effect and ±100 for the full control effect; potency is the fitted concentration of half-maximal effect.

Assay: A CellTox Green Cytotoxicity Assay to monitor cytotoxicity in HepG2 cells - 16 hour (AID 1224876); note: nearly all actives have a fitted effect of over 45% in size
Details: CellTox Green fluorescence; series mostly up to 76.8 µM; cytotoxicity increase: at the top concentration
Source text: National Center for Advancing Translational Sciences [NCATS]
NIH Chemical Genomics Center [NCGC]
U.S. Environmental Protection Agency [EPA]
National Institutes of Environmental Health Sciences [NIEHS]
National Toxicology Program [NTP]
Cell-based models are critical for drug discovery. Determining the natural cytotoxic effects resulting from test compounds is an essential research activity. A CellTox Green Cytotoxicity Assay to monitor cytotoxicity in real time of continues cell culture during 40 hours of the compound treatment was used to screen Tox21 10K library compounds in HepG2 cells. CellTox Green Cytotoxicity Assay is a nonlytic, homogeneous, biofluorescent method to measure cytotoxicity in cell culture after experimental manipulation. The assay system uses a proprietary asymmetric cyanine dye that is excluded from viable cells but preferentially stains the dead cell's DNA. […] Viable cells produce no appreciable increases in fluorescence. Therefore, the fluorescence signal produced by the binding interaction with dead cell DNA is proportional to cytotoxicity.
The mixture of HepG2 cell suspension and reagents were dispensed at 600cells/6 ul/well in 1536-well tissue culture treated black solid bottom plates using a Multidrop dispenser. After the assay plates were incubated at a 37 C/5% CO2 incubator for 5 hours, 23 nL of compounds dissolved in DMSO, positive and negative controls was transferred to the assay plate by a pintool work station. The plates were incubated at 37 C for 40 hours. The fluorescence intensity were measured at 0h, 8h, 16h, 24h, 32h and 40h time points using ViewLux plate reader during compound treatment.
For `O=c1cc[nH]cc1`, the “cytotoxicity increase” value was -2.46%.
With `CCN(CC)c1ccc(C=O)c(O)c1` the “cytotoxicity increase” value was 6.34%.
In the case of `NC(=O)c1ccccc1Cl`, the “cytotoxicity increase” value is reported as -0.318%.
For `CCC(O)CO` (stereo not given), the “cytotoxicity increase” value was -12.7%.
For `CN1CC[C@H](c2c(O)cc(O)c3c(=O)cc(-c4ccccc4Cl)oc23)[C@H](O)C1`, the “cytotoxicity increase” value was 2.65% [at 35.3 µM].
With `NCc1ccco1` the “cytotoxicity increase” value was 0.807%.
With `C=C(C)CCO` the “cytotoxicity increase” value was -18.5%.
With `C=C1CC[C@H]2O[C@]2(C)CC[C@@H]2[C@@H]1CC2(C)C` the “cytotoxicity increase” value was -9.48%.
For `CCCCC/C=C\C=C\C(=O)OCC`, the “cytotoxicity increase” value was 22.8%.
In the case of `Cc1ccc2nc(-c3ccc(N)cc3)sc2c1S(=O)(=O)O`, the “cytotoxicity increase” value is reported as 0.292% [at 35.3 µM].
For `c1ccc2occc2c1`, the “cytotoxicity increase” value was -3.58%.
With `CSc1ccc(O)cc1C` the “cytotoxicity increase” value was -10.8%.
With `COc1cc(OC)nc(NC(=O)NS(=O)(=O)Nc2ccccc2C(=O)N(C)C)n1` the “cytotoxicity increase” value was 8.77%.
In the case of `CN(C/C=C/c1ccccc1)Cc1cccc2ccccc12`, the Potency is reported as 23.9 µM (active).
For `CN(C)CCOc1ccc(/C(=C(/CCCl)c2ccccc2)c2ccccc2)cc1`, the Potency was 32.5 µM (active).
With `CC1=CC[C@@H](C(C)(C)O)CC1` the “cytotoxicity increase” value was -14.1%.
For `O=C1CCCCCCCCCCCCCC1`, the “cytotoxicity increase” value was 21.3%.
In the case of `Nc1ccc(F)c([N+](=O)[O-])c1`, the “cytotoxicity increase” value is reported as -19.7%.
For `Cc1ccc2sc3cccc(C)c3c2c1`, the “cytotoxicity increase” value was -12.5%.
In the case of `CCc1c(C)cc(N)c(CC)c1N`, the “cytotoxicity increase” value is reported as -8.89%.
In the case of `CN1CCN(CCCN2c3ccccc3Sc3ccc(C(F)(F)F)cc32)CC1`, the Potency is reported as 23.9 µM (active).
In the case of `CC(C)c1ccc2sc3ccccc3c(=O)c2c1`, the “cytotoxicity increase” value is reported as 0.293%.
For `CC/C=C\C/C=C\C/C=C\CCCCCCCC(=O)OC`, the “cytotoxicity increase” value was -7.29%.
In the case of `CCC(=O)OC/C=C(\C)CCC=C(C)C`, the “cytotoxicity increase” value is reported as 8.75%.
For `Nc1cc([N+](=O)[O-])cc(Cl)c1O`, the “cytotoxicity increase” value was -12.9%.
With `Clc1ccc2c(Cl)ccnc2c1` the “cytotoxicity increase” value was -1.03%.
In the case of `CCc1cccc(C)c1N(C(=O)CS(=O)(=O)O)C(C)COC` (stereo not given), the “cytotoxicity increase” value is reported as -10.8%.
With `CC/C=C(\C)C=O` the “cytotoxicity increase” value was -1.47%.
For `Brc1cc(Br)cc(Br)c1`, the “cytotoxicity increase” value was 0.528%.
In the case of `Cc1ccc2n[nH]nc2c1`, the “cytotoxicity increase” value is reported as 6.47%.
In the case of `Oc1ccc(C2(c3ccc(O)c(C4CCCCC4)c3)CCCCC2)cc1C1CCCCC1`, the Potency is reported as 34.7 µM (active).
With `CCOC(=O)[C@H](O)[C@@H](O)C(=O)OCC` the “cytotoxicity increase” value was 4.46%.
In the case of `CCC1(C)C(=O)N(Cl)C(=O)N1Cl` (stereo not given), the “cytotoxicity increase” value is reported as -0.727%.
With `CCCCCCCCCC[N+](C)(CCCCCCCCCC)CCC[Si](OC)(OC)OC` the Potency was 43.6 µM (active).
In the case of `CN[C@H]1CC[C@@H](c2ccc(Cl)c(Cl)c2)c2ccc(S(N)(=O)=O)cc21`, the Potency is reported as 43.6 µM (active).
In the case of `CCCCCc1ccc(O)cc1`, the Potency is reported as 49 µM (active).
In the case of `O=C(Nc1ccc([N+](=O)[O-])cc1)Nc1ccc([N+](=O)[O-])cc1` (tested in a mixture with another compound), the “cytotoxicity increase” value is reported as 11.6% [at 35.3 µM].
In the case of `NC(=O)C1CO1` (stereo not given), the “cytotoxicity increase” value is reported as 2.77%.
With `O=C(Nc1ccccc1)c1cc(Cl)ccc1O` the “cytotoxicity increase” value was 27.9%.
For `O=C1CCC/C=C\CCCCCCCCCC1`, the “cytotoxicity increase” value was 21.9%.
